Structures can show the parent of a compound that is named as a salt.
test system: thyroid hormone receptor (endogenous TRα and TRβ); set-up: species or system GH3-TRE-Luc (rat pituitary); GH3-TRE-Luc luciferase reporter, antagonist mode against 1 nM T3, loss of signal, qHTS; settings: read-out: Average AC50 (uM) GH3-TRE-Antag, antagonist mode, 1 nM T3, no GH3 cytotoxicity hit

SMILES	AC50 [µM]
CCCCOC(=O)/C=C\C(=O)OCCCC [Dibutyl maleate]	37.6
Cc1nc(-c2ccc(OCC(C)C)c(C#N)c2)sc1C(=O)O [Febuxostat]	17.9
COCc1c(C(C)C)nc(C(C)C)c(/C=C/[C@@H](O)C[C@@H](O)CC(=O)O)c1-c1ccc(F)cc1 [Cerivastatin sodium]	13.7
CN(C)CCN1C(=O)c2ccccc2N(C)c2ccccc21 [Dibenzepin hydrochloride]	36.6
COc1ccc(/C=C/C(=O)Nc2ccccc2C(=O)O)cc1OC [Tranilast]	12.3
C=C1C[C@H]2[C@@H]3C=C(C)C4=CC(=O)CC[C@]4(C)[C@H]3CC[C@]2(C)[C@@]1(OC(C)=O)C(C)=O [Melengestrol acetate]	26.6
CCCCCCCCCCCCSC#N [Lauryl thiocyanate]	42.6
O=C(N[C@H]1N=C(c2ccccc2F)c2cccc3c2N(CC3)C1=O)c1cc2ccccc2[nH]1 [Pranazepide]	12.1
CNCc1ccc(NC(=O)c2c[nH]c3c2C(=O)CCC3)cc1 [CP-409092]	84.3
Cc1cc(CC(=O)O)c(C)n1-c1ccc(Cl)cc1 [Clopirac]	38.5
Cc1ccc(/C(=C\CN2CCCC2)c2ccccn2)cc1 [Triprolidine]	21.5
COc1ccc2c(c1)c1c3n2CCN(C)C3=NCC1 [Metralindole]	28.1
O=C(c1ccc(F)cc1)C1CCN(CCn2c(=S)[nH]c3ccccc3c2=O)CC1 [Altanserin hydrochloride]	46.6
c1ccc2c(c1)ccc1ccccc12 [Phenanthrene]	50.1
C=CCc1ccccc1OCC(O)CNC(C)C (stereo not shown) [Alprenolol]	27.2
Cc1c(Cl)cccc1Nc1ccccc1C(=O)O [Tolfenamic acid]	12.5
Cc1cc(-n2c(=O)[nH]c(=O)n(C)c2=O)ccc1Oc1ccc(S(=O)(=O)C(F)(F)F)cc1 [Toltrazuril sulfone]	51.6
COc1cc(NC(=O)CC(C)=O)c(OC)cc1Cl [4'-Chloro-2',5'-dimethoxyacetoacetanilide]	> 90
C=CCCCCCCCCC(=O)O [10-Undecenoic acid]	43.6

SMILES	AC50 [µM]
CCCCC(CC)COC(=O)/C=C/c1ccc(OC)cc1 (stereo not drawn) [2-Ethylhexyl trans-4-methoxycinnamate]	> 90
CCCCCCCCCCCCCOS(=O)(=O)O [Sodium tridecyl sulfate]	67.6
C=CCNC1=C2C[C@@H](C)C[C@H](OC)[C@H](O)[C@@H](C)/C=C(\C)[C@H](OC(N)=O)[C@@H](OC)/C=C\C=C(/C)C(=O)NC(=CC1=O)C2=O [Tanespimycin]	0.306
CC(Oc1ccc(Oc2ncc(C(F)(F)F)cc2Cl)cc1)C(=O)O (stereo not shown) [Haloxyfop]	58.9
CCOC(=O)NCCOc1ccc(Oc2ccccc2)cc1 [Fenoxycarb]	75.9
CCOc1ccc2nc3cc(N)ccc3c(N)c2c1 [Ethacridine lactate hydrate]	40.1
CC(C)=CCC/C(C)=C/C=C/C(C)=C/C=C/C(C)=C/C=C/C=C(C)/C=C/C=C(C)/C=C/C=C(\C)CCC=C(C)C [Lycopene]	31.7
C[C@@H]1C[C@H]2[C@@H]3CCC4=CC(=O)C=C[C@]4(C)[C@@]3(Cl)[C@@H](O)C[C@]2(C)[C@@]1(OC(=O)c1ccco1)C(=O)CCl [Mometasone furoate]	16.9
CC1CC(OC(=O)C(O)c2ccccc2)CC(C)(C)C1 (stereo not shown) [Cyclandelate]	44.8
CC/C=C\CCOC(=O)c1ccccc1 [(3Z)-Hex-3-en-1-yl benzoate]	73.9
CC(C)CCC[C@@H](C)[C@H]1CC(=O)C2=C3CC[C@H]4C[C@@H](O)CC[C@]4(C)[C@H]3CC[C@@]21C [Colestolone]	7.21
CCCCCCCCCCCCCCn1cc[n+](C)c1 [1-Methyl-3-tetradecylimidazolium hexafluorophosphate]	68.5
OC(CCCN1CCCCC1)(c1ccccc1)c1ccccc1 [Diphenidol]	19
CCCCCCCCCCCCNC(=N)N [Dodine]	2.89
CC[C@H](NC(=O)c1cc(F)ccc1NS(=O)(=O)c1cccc2cccnc12)c1ccccc1 [AVE3295]	56.9
c1ccc2c(c1)ccc1ncccc12 [Benzo(f)quinoline]	> 90
CCC(C)(C)C(=O)OC1=C(c2ccc(Cl)cc2Cl)C(=O)OC12CCCCC2 [Spirodiclofen]	51.5
C[C@]12CC[C@H]3[C@@H](CC[C@@]45O[C@@H]4C(O)=C(C#N)C[C@]35C)[C@@H]1CC[C@@H]2O [Trilostane]	> 50

same assay, conditions: read-out: Average AC50 (uM) GH3-TRE-Antag, antagonist mode, 1 nM T3, no GH3 cytotoxicity hit, Average AC50 (uM) GH3-TRE-Antag, 24 h

SMILES	AC50 [µM]
CC(C)n1c(/C=C/[C@H](O)C[C@H](O)CC(=O)O)c(-c2ccc(F)cc2)c2ccccc21 (racemic) [Fluvastatin]	45.3
CCCCCCCCn1cc[n+](C)c1 [1-Methyl-3-octylimidazolium hexafluorophosphate]	33
CCCCCCn1cc[n+](C)c1 [1-Hexyl-3-methylimidazolium trifluoromethanesulfonate]	52.5
